Source: ChEMBL document CHEMBL1157539, “Thousands of chemical starting points for antimalarial lead identification” (Nature, 2010)

Columns and labels:
Type in all cases: functional
Plasmodium falciparum [1] = assay: GSK_TCMDC: Inhibition of Plasmodium falciparum 3D7 in whole red blood cells, using parasite LDH activity as an index of growth. Test compounds present at 2uM
Plasmodium falciparum [2] = assay: GSK_TCMDC: Inhibition of Plasmodium falciparum Dd2 in whole red blood cells, using parasite LDH activity as an index of growth. Test compounds present at 2uM
HepG2 = assay: GSK_TCMDC: Percent inhibition of human HepG2 cell line. Test compounds present at 10uM.

Molecule `Cc1ccc(NC(=O)c2cccc(CN3CCCN(Cc4cccc(O)c4)CC3)c2)cc1C.O=C(O)C(F)(F)F` has an Inhibition (Plasmodium falciparum [1]) of 95%, an Inhibition (Plasmodium falciparum [2]) of 31% and an Inhibition (HepG2) of 19%.

Molecule `COc1cc(NCCCCCNc2cc(Cl)nc3ccccc23)nc2ccccc12` has an Inhibition (Plasmodium falciparum [1]) of 100%, an Inhibition (Plasmodium falciparum [2]) of 54% and an Inhibition (HepG2) of 17%.

Work on `CCc1cc2c3c(N)nc(N)nc3ccc2n1CC` yielded an Inhibition (Plasmodium falciparum [1]) of 93%, an Inhibition (Plasmodium falciparum [2]) of 0% and an Inhibition (HepG2) of 62%.

`Cl.N#Cc1ccc2c(c1)CCN(CCC1CCC(NC(=O)/C=C/c3ccc(F)c4ccccc34)CC1)CC2` (stereo not given) gave an Inhibition (Plasmodium falciparum [1]) of 95%, an Inhibition (Plasmodium falciparum [2]) of 19% and an Inhibition (HepG2) of 29%.

With `COc1ccc2nccc(N3CCN(CCNCc4ccc5c(n4)NC(=O)CS5)CC3)c2c1.Cl` the Inhibition (Plasmodium falciparum [1]) was 97%, the Inhibition (Plasmodium falciparum [2]) was 23% and the Inhibition (HepG2) was 18%.

`CC(C)C1=C[C@H]2C[C@]3(C4OCCO4)[C@@H]4CC[C@@H](C)[C@H]4C[C@@]2(COCc2cccc(C#N)c2)[C@]13C(=O)OC(c1ccccc1)c1ccccc1` showed an Inhibition (Plasmodium falciparum [1]) of 88%, an Inhibition (Plasmodium falciparum [2]) of 92% and an Inhibition (HepG2) of 0%.

`CCOC(=O)c1ccc(NC(=O)Nc2cccc(-c3cccc(-c4nc5cccc(C)c5[nH]4)c3)c2)cc1` was tested, and the Inhibition (Plasmodium falciparum [1]) was 100%, the Inhibition (Plasmodium falciparum [2]) was 99% and the Inhibition (HepG2) was 37%.

Work on `COc1ccc2c(c1C1CCN(CCCCNC(=O)c3ccc(NC(=O)c4ccc(Cl)cc4)cc3)CC1)CCCC2` yielded an Inhibition (Plasmodium falciparum [1]) of 100%, an Inhibition (Plasmodium falciparum [2]) of 99% and an Inhibition (HepG2) of 19%.

With `CC(C)Cn1cc(C2CCN(CCN3CCC(CNC(=O)c4ccc(-c5ccc(C(F)(F)F)cc5)cc4)CC3)CC2)c2ccccc21` the Inhibition (Plasmodium falciparum [1]) was 100%, the Inhibition (Plasmodium falciparum [2]) was 87% and the Inhibition (HepG2) was 100%.

Work on `COc1cc2nccc(Nc3ccc4c(cnn4Cc4cccc(F)c4)c3)c2cc1OC.Cl` yielded an Inhibition (Plasmodium falciparum [1]) of 100%, an Inhibition (Plasmodium falciparum [2]) of 99% and an Inhibition (HepG2) of 29%.
